TTR transcr act – activators of transthyretin transcription; SH-SY5Y TTR promoter Gaussia luciferase, luminescence; 100% = recombinant luciferase protein wells; activation, % at 16.7 µM; actives 1.3% (n = 92,000);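 active = activation above the mean of all tested compounds plus 3 SD, cut at about 9.5% in these data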;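 also: cells exposed to compounds for one day before reading; 0% = median of all test compound wells on the plate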
TTR inh HuH7 – HuH7 TTR transcription inhibition, counter-screen. shares compounds with TTR transcr act. HuH7 TTR promoter-Gaussia luciferase reporter, luminescence. inhibition, % at 16.7 µM. actives 4% (n = 1,100). AID 1117279;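 active = average inhibition above the solvent-only control wells' mean plus 3 SD, cut at about 15% in these data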;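 also: 0% = cells with DMSO only and 100% = cells with inhibitor control FD; inhibitors lower well luminescence so higher value means more inhibition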
TTR act confirm – human TTR transcription activation, confirmation | shares compounds with TTR transcr act | SHSY5Y TTR promoter Gaussia luciferase, luminescence; 100% = purified Lucia enzyme wells, no cells | activation, % at 16.7 µM | 1,100 tested, under 10 active | AID 1117280;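 active = mean activation above a set limit taken from the earlier primary screen, cut at about 11% in these data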;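 also: 0% = DMSO-treated cells and 100% = recombinant Lucia luciferase without cells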
The depositor's hits bear a star. Only a selection was taken, and hits are over-represented in it overall.

O=C(COc1ncnc2ccccc12)Nc1cc([N+](=O)[O-])ccc1Cl was read as TTR transcr act 38.3*, TTR inh HuH7 -4.3 and TTR act confirm -0.3.
For CC(O)(c1ccc(F)c(F)c1)c1nc(-c2ccc(Cl)cc2)cs1 (centres undefined) the results were TTR transcr act -0.4.
`CN1CCN(C(=O)/C(=C\c2cccs2)NC(=O)c2ccco2)CC1` gave TTR transcr act 9.7*, TTR inh HuH7 3.4 and TTR act confirm -0.8.
`CCN1C(=O)[C@H]2[C@@H](c3ccc(OC)cc3)N3C(=O)CN(Cc4ccccc4)C(=O)[C@@]3(Cc3ccccc3)[C@H]2C1=O` gave TTR transcr act 5.4.
Cc1ccccc1CN1CCCCC(NC(=O)C2CCCCC2)C1=O (centres undefined) was read as TTR transcr act -0.5.
CN(Cc1ccccc1)C(=O)OCc1cn(Cc2ccccc2C(F)(F)F)nn1 was read as TTR transcr act -0.3.
`COc1ccc(C2(C)NC(=O)N(CC(=O)Nc3ccc4c(c3)OCO4)C2=O)cc1OC` (centres undefined) gave TTR transcr act 14.9*, TTR inh HuH7 -12.3 and TTR act confirm 0.8.
C[C@H](NC(=O)[C@H]1N2C(=O)c3ccccc3C2SC1(C)C)C(=O)N1CCC[C@H]1CO (some centres undefined) was read as TTR transcr act 1.6.
OCC1OC(n2nnc3ccccc32)C(O)C(O)C1O (centres undefined) was read as TTR transcr act -0.1.
C#CCN1CC(COc2ccccc2)OCCS1(=O)=O (centres undefined) was read as TTR transcr act -0.2.
Screening COC(=O)c1cn(-c2ccccc2)nc1-c1ccncc1 returned TTR transcr act -3.3.
Screening CN(C)c1ccc(NC(=O)CSc2nnc(-c3cnccn3)n2C)cc1 returned TTR transcr act 0.2.
For Fc1ccc(Cn2ccc3ccc(-c4ccc5ccn(Cc6ccc(F)cc6)c5c4)cc32)cc1 the results were TTR transcr act 7.8.
`O=C(c1cccs1)n1ccc2ccc(-c3ccc4ccn(C(=O)c5cccs5)c4c3)cc21` gave TTR transcr act -0.9.
`COC(=O)CN(C#N)c1nc(N(C)C)nc(N(C)C)n1` gave TTR transcr act 13.3*, TTR inh HuH7 -8.4 and TTR act confirm 3.3.
For COC(=O)CCN1CCN(S(=O)(=O)c2cccc(Br)c2)CC1 the results were TTR transcr act 2.4.
Screening CCC(C)[C@H](NC(=O)N1CC(=O)Nc2ccccc21)C(=O)N[C@@H](Cc1c[nH]c2ccccc12)C(=O)O (some centres undefined) returned TTR transcr act 11.6*, TTR inh HuH7 -22.4 and TTR act confirm -0.1.
For O=C(NCCc1c[nH]c2ccccc12)OCc1cn(Cc2cccc(C(F)(F)F)c2)nn1 the results were TTR transcr act -2.6.
Screening O=C(Nc1cccc(F)c1)OCCN1CCCC12CCC(c1ccccc1)CC2 (centres undefined) returned TTR transcr act 1.4.
`O=C(CO/N=C/c1ccc(Cl)cc1Cl)NNC(=O)c1ccc(Cl)cc1Cl` gave TTR transcr act -0.1.
For CCN(C[C@H]1N[C@@](Cc2ccccc2)(C(=O)OC)[C@H]2C(=O)N(Cc3ccccc3)C(=O)[C@@H]12)C(C)=O the results were TTR transcr act 11.7*, TTR inh HuH7 -11.6 and TTR act confirm 0.8.
Screening Cn1cnnc1SCC(=O)Nc1ccc(Oc2ccccc2)cc1 returned TTR transcr act -0.4.
CC(=O)c1cc(C(C)=O)c(C)nc1C was read as TTR transcr act 9.9*, TTR inh HuH7 -7.4 and TTR act confirm 12.8*.
O=C(NCCCN1CCOCC1)c1ccc(NS(=O)(=O)c2cccc([N+](=O)[O-])c2)cc1 was read as TTR transcr act -0.1.
CCOC(=O)C1CCN(C(=O)C(C)(C)NC(=O)Nc2ccc(OC)c(Cl)c2)CC1 was read as TTR transcr act -0.6.
For COc1cccc(CN2CCNC(=O)C2CC(=O)NC2CCCCCCC2)c1 (centres undefined) the results were TTR transcr act -2.4.
For O=C(NNc1nc2ccccc2nc1C(F)(F)F)c1ccccc1 the results were TTR transcr act 10.3*, TTR inh HuH7 -10.4 and TTR act confirm -1.3.
Screening CC(OC(=O)Cn1c(C(F)(F)F)nc2ccccc21)C(=O)N1CCCc2ccccc21 (centres undefined) returned TTR transcr act 3.9.
CCN(CC(=O)Nc1c(F)cccc1F)C(=O)c1c(-c2ccccc2Cl)noc1C was read as TTR transcr act -0.6.
CN(C)c1cccc(-c2cnc(N3CCC(C(N)=O)CC3)s2)c1 was read as TTR transcr act 3.3.
CCOC(=O)N1CCN(C(=O)C[C@H]2C(=O)N(Cc3ccc(OC)cc3)C3=CCCC[C@@]32C(=O)OCC)CC1 was read as TTR transcr act 0.7.
Cc1ccc(C(=O)O/N=C(\c2ccccc2)c2cccnc2)cc1 was read as TTR transcr act 0.5.
`NC(=O)C1CCN(c2nc(-c3ccc4c(c3)CCO4)cs2)CC1` gave TTR transcr act 1.5.
Nc1[nH]c2cc(C(F)(F)F)ccc2c1C(=O)NCc1ccc(F)cc1 was read as TTR transcr act 2.1.
Screening CCOC(=O)CCCCCCCCC(=O)Nc1ccc(-n2[nH]c(=O)cc2C)cc1 returned TTR transcr act 2.3.
COc1cc(/C=C2/C(=N)N3OC(C)=CC3=NC2=O)ccc1OCCOc1ccc(C)cc1 was read as TTR transcr act 1.8.
For Cc1cccc(/C(N)=N/OC(=O)COc2ccc(Cl)c(C)c2)c1 the results were TTR transcr act 10.6*, TTR inh HuH7 -10.3 and TTR act confirm -0.6.
`CCCCC(c1nnnn1C1CCCC1)N1CCN(C2CCCC2)CC1` (centres undefined) gave TTR transcr act 17.0*, TTR inh HuH7 -15.3 and TTR act confirm -0.2.
For Cc1sc2ncnc(NCC(c3ccco3)N(C)C)c2c1C (centres undefined) the results were TTR transcr act -0.6.
For O=C(NNc1ccccc1F)c1ccccc1 the results were TTR transcr act -0.2.
`CCS(=O)(=O)Nc1ccc2c(c1)C(=O)N(C)[C@@H]1CC[C@H](CC(=O)NCCCN3CCOCC3)O[C@H]1CO2` gave TTR transcr act -0.9.
CC(/C=N/NC(=O)Cn1nccc1C)=C\c1ccc(C(C)C)cc1 was read as TTR transcr act -0.9.
For CN(CCc1ccccc1)C(=O)c1cccc(NC(=O)Cc2cccc(NC(=O)C3CCN(C(=O)c4ccccc4)CC3)c2)c1 the results were TTR transcr act 9.9*, TTR inh HuH7 -6.5 and TTR act confirm 0.3.
`COc1ccc2[nH]c3c(N4CCc5ccccc5C4)ncnc3c2c1` gave TTR transcr act -6.2.
`CCOC(=O)C1C(=O)CC(C)(O)C(C(=O)OCC)C1c1cccc(OC)c1` (centres undefined) gave TTR transcr act 2.7.
`COc1ccc(CNS(=O)(=O)CC2NCCc3ccccc32)cc1` (centres undefined) gave TTR transcr act 0.5.
`CCOC(=O)c1c(-c2ccccc2)oc2ccc(O)c(CN3CCOCC3)c12` gave TTR transcr act -3.9.
For COc1ccc(/C=N/NC(=O)C(N)=O)c(OC)c1OC the results were TTR transcr act 12.9*, TTR inh HuH7 -4.1 and TTR act confirm 0.4.
O=C(CNC(=S)N(Cc1ccccc1)Cc1cccnc1)NC1CC1 was read as TTR transcr act 5.4.

Screens from PubChem.
